Laboratory results from PubChem BioAssay (NCI).
This is part of a sample that, as a whole, favours compounds with a hit. Of some 79,000 tested, about 15% had one in any assay. The source made the active and inactive calls. No stated cut-off is given here; in the data, active means growth inhibition above about 70%; inactive means the rest.

Key:
[1] = NCI Yeast Anticancer Drug Screen. Data for the rad52 strain (AID 147);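 further: 0% = growth of vehicle-treated control cultures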; details: S. cerevisiae rad52 mutant growth inhibition, stronger effect = higher value
Procedure, shortened: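 Here a repair-compromised yeast strain receives each compound; its growth is then quantified and normalised to vehicle-only controls.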

[2] = NCI Yeast Anticancer Drug Screen. Data for the wt1 strain (AID 149);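 further: 0% = growth of vehicle-treated wt1 cultures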; details: S. cerevisiae wt1 strain (SPY 50644) growth inhibition, stronger effect = higher value
Procedure, shortened: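 Readout: yeast growth inhibition, normalised to vehicle controls, in the wt1 strain exposed to test compounds.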

[3] = NCI Yeast Anticancer Drug Screen. Data for the rad50EPP+ strain (AID 151);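 further: 0% = growth of vehicle-treated control cultures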; details: S. cerevisiae rad50 mutant strain, stronger effect = higher value
Procedure, shortened: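 Read-out is yeast growth inhibition relative to vehicle; cells used were the rad50EPP+ strain.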

[4] = NCI Yeast Anticancer Drug Screen. Data for the mgt1 strain (AID 153); details: S. cerevisiae mgt1 mutant growth inhibition, stronger effect = higher value
Procedure, shortened: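 Measured: inhibition of mgt1 yeast growth by compound, normalized to vehicle-treated cultures.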

[5] = NCI Yeast Anticancer Drug Screen. Data for the rad50 strain (AID 155);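 further: 0% = growth of vehicle-only cultures of the same strain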; details: S. cerevisiae rad50 strain growth inhibition, stronger effect = higher value
Procedure, shortened: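 Compounds were tested on a yeast strain with an engineered DNA damage repair alteration; the reported value is growth inhibition normalised to vehicle treatment.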

[6] = NCI Yeast Anticancer Drug Screen. Data for the mec2-1 strain (AID 157); details: S. cerevisiae mec2-1 strain, stronger effect = higher value
Procedure, shortened: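 Using mec2-1 yeast: add compound, measure growth, express inhibition versus vehicle-treated cultures.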

[7] = NCI Yeast Anticancer Drug Screen. Data for the rad14 strain (AID 159);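 further: 0% = growth of vehicle-treated control cultures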; details: S. cerevisiae rad14 strain growth inhibition, stronger effect = higher value
Procedure, shortened: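 Compound-treated yeast with a defined DNA-repair lesion; growth inhibition normalised to vehicle-treated cultures.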

[8] = NCI Yeast Anticancer Drug Screen. Data for the sgs1 mgt1 strain (AID 161);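 further: 0% = growth of cultures given vehicle only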; details: S. cerevisiae sgs1 mgt1 strain, stronger effect = higher value
Procedure, shortened: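 Yeast cells carrying a defined DNA-repair defect were exposed to test compounds. Growth inhibition was measured relative to vehicle-treated controls.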

[9] = NCI Yeast Anticancer Drug Screen. Data for the CLN2oe strain (AID 163);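 further: 0% = growth of vehicle-only control cultures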; details: S. cerevisiae CLN2oe strain, stronger effect = higher value
Procedure, shortened: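 Whole-cell yeast growth assay. A strain engineered for altered cell-cycle control received compound, and inhibition relative to vehicle-treated cultures was recorded.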

[10] = NCI Yeast Anticancer Drug Screen. Data for the cln2 rad14 strain (AID 165);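 further: 0% = growth equal to vehicle treated cultures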; details: S. cerevisiae cln2 rad14 strain, stronger effect = higher value
Procedure, shortened: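 Yeast strain cln2 rad14, bearing defects in cell cycle control and DNA repair, serves as the test system; values reflect growth inhibition compared with vehicle.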

[11] = NCI Yeast Anticancer Drug Screen. Data for the bub3 strain (AID 167); details: S. cerevisiae bub3 mutant strain, stronger effect = higher value
Procedure, shortened: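 Growth of a checkpoint-deficient yeast mutant is measured after compound exposure. Values represent inhibition relative to vehicle.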

[12] = NCI Yeast Anticancer Drug Screen. Data for the wt2 strain (AID 169);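 further: 0% = growth of vehicle-treated yeast cultures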; details: S. cerevisiae wt2 strain growth inhibition, stronger effect = higher value
Procedure, shortened: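 Treated yeast vs. vehicle-treated yeast: growth inhibition determined.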

[13] = NCI Yeast Anticancer Drug Screen. Data for the mlh1 strain (AID 171);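 further: 0% = growth of vehicle-treated control cultures of the same strain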; details: S. cerevisiae mlh1 strain growth inhibition, stronger effect = higher value
Procedure, shortened: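 A yeast strain with a defined genetic lesion serves as the test organism. Cultures receive compound or vehicle, and growth is measured.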

[14] = NCI Yeast Anticancer Drug Screen. Data for the mlh1 rad18 strain (AID 175); details: S. cerevisiae mlh1 rad18 strain growth inhibition, stronger effect = higher value
Procedure, shortened: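 Steps: expose repair-defective yeast to compound; measure growth; express inhibition against vehicle-treated controls.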

[15] = at 5.0 µM (retest, dose inferred, filed as 0.5)
[16] = at 50.0 µM (retest, dose inferred, filed as 5.0)

Measured: growth inhibition

CC(=O)/C=C/c1cc([N+](=O)[O-])ccc1O
active: [1]; at 33.0 µM 79% | [1]; at 100.0 µM 97% | [2]; at 100.0 µM 97% | [3]; at 33.0 µM 78% | [3]; at 100.0 µM 95% | [4]; at 33.0 µM 94% | [4]; at 100.0 µM 97% | [5]; at 33.0 µM 83% | [5]; [16] 85% | [5]; at 50.0 µM 86% | [5]; at 100.0 µM 97% | [6]; at 33.0 µM 96% | [6]; [16] 89% | [6]; at 50.0 µM 90.5% | [6]; at 100.0 µM 99% | [7]; at 33.0 µM 97% | [7]; at 100.0 µM 98% | [8]; [16] 87% | [8]; at 50.0 µM 88.9% | [9]; at 33.0 µM 86% | [9]; at 100.0 µM 98% | [10]; [16] 87% | [11]; at 33.0 µM 95% | [11]; [16] 92% | [11]; at 100.0 µM 98% | [12]; at 33.0 µM 76% | [12]; at 100.0 µM 98% | [13]; at 33.0 µM 98% | [13]; at 100.0 µM 99% | [14]; [16] 97% | [14]; at 50.0 µM 85.1%
inactive: [1]; at 1.2 µM -47% | [1]; at 3.7 µM -33% | [1]; at 11.0 µM -9% | [2]; at 1.2 µM -12% | [2]; at 3.7 µM -33% | [2]; at 11.0 µM -2% | [2]; at 33.0 µM 66% | [3]; at 1.2 µM -27% | [3]; at 3.7 µM -4% | [3]; at 11.0 µM 30% | [4]; at 1.2 µM -1% | [4]; at 3.7 µM 2% | [4]; at 11.0 µM -2% | [5]; at 1.2 µM -22% | [5]; at 3.7 µM -20% | [5]; [15] 7% | [5]; at 11.0 µM -5% | [6]; at 1.2 µM -5% | [6]; at 3.7 µM -25% | [6]; [15] 0% | [6]; at 11.0 µM 29% | [7]; at 1.2 µM -30% | [7]; at 3.7 µM -22% | [7]; at 11.0 µM 9% | [8]; [15] 12% | [9]; at 1.2 µM -5% | [9]; at 3.7 µM 3% | [9]; at 11.0 µM 23% | [10]; [15] 36% | [10]; at 50.0 µM 46.5% | [11]; at 1.2 µM -28% | [11]; at 3.7 µM -18% | [11]; [15] 21% | [11]; at 11.0 µM 11% | [11]; at 50.0 µM 49.7% | [12]; at 1.2 µM -31% | [12]; at 3.7 µM -32% | [12]; at 11.0 µM -23% | [13]; at 1.2 µM -6% | [13]; at 3.7 µM 3% | [13]; at 11.0 µM 33% | [14]; [15] 24%
